Results: PubChem BioAssay (NCI)
The panel holds about 83,000 compounds, 20% with a hit somewhere; the sample as a whole holds those more often.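 Assay: single dose, 48 h. Readout: percent growth (0 = no net growth; negative = cell death). Active: <10.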 Active and inactive are the calls of the source.

Key:
Experiment in all cases: NCI-60 one-dose screen, 48 h (100 = growth as untreated, 0 = no growth, -100 = all killed)
Details in all cases: 10 µM unless noted
SK-MEL-2 melanoma = system: SK-MEL-2 melanoma
EKVX NSCLC = system: EKVX NSCLC
SN12C renal = system: SN12C renal
UO-31 renal = system: UO-31 renal
TK-10 renal = system: TK-10 renal
ACHN renal = system: ACHN renal
CAKI-1 renal = system: CAKI-1 renal
CCRF-CEM leukemia = system: CCRF-CEM leukemia
MOLT-4 leukemia = system: MOLT-4 leukemia

Measured: growth

CN(C)CN1CCN(c2ccc3nc(-c4ccc5nc(-c6ccc(C(F)(F)F)cc6)[nH]c5c4)[nH]c3c2)CC1
inactive: SK-MEL-2 melanoma 52% | EKVX NSCLC 79% | SN12C renal 64.4% | UO-31 renal 131% | TK-10 renal 130% | ACHN renal 79.3% | CAKI-1 renal 73.6% | CCRF-CEM leukemia 38.6% | MOLT-4 leukemia 44.2%

COc1ccc2c(c1)/C(=C\c1sc(=S)[nH]c1O)C(C(=O)O)=N2
inactive: SK-MEL-2 melanoma 99.4% | EKVX NSCLC 93.6% | SN12C renal 100% | UO-31 renal 82.6% | TK-10 renal 108% | ACHN renal 99.8% | CAKI-1 renal 86.2% | CCRF-CEM leukemia 95.7% | MOLT-4 leukemia 103%

CCn1c(Sc2nnc(Nc3ccccc3)s2)nc2c1c(=O)n(C)c(=O)n2C
inactive: SK-MEL-2 melanoma 130% | EKVX NSCLC 86.5% | SN12C renal 96.4% | UO-31 renal 73% | TK-10 renal 146% | ACHN renal 91% | CAKI-1 renal 93.9% | CCRF-CEM leukemia 117% | MOLT-4 leukemia 110%

N#C/C(=C\c1ccc(Br)cc1)n1nnc2ccccc21
active: SK-MEL-2 melanoma -1.82% | SN12C renal 8.47% | UO-31 renal -13.6% | TK-10 renal 1.55% | ACHN renal -16.7% | CAKI-1 renal 1.73% | CCRF-CEM leukemia 8.29% | MOLT-4 leukemia 9.75%
inactive: EKVX NSCLC 20%

O=C(/C=C/C12c3ccccc3C(c3ccccc31)C1C(=O)NC(=O)C12)c1ccccc1 (stereo unspecified)
inactive: SK-MEL-2 melanoma 30.9% | EKVX NSCLC 21% | SN12C renal 18.8% | UO-31 renal 39.7% | TK-10 renal 44.3% | ACHN renal 32.7% | CAKI-1 renal 45.2% | CCRF-CEM leukemia 12.6% | MOLT-4 leukemia 16.6%

COc1cc(CNC(=O)/C=C/C=C/c2ccc3c(c2)OCO3)ccc1OCc1cn(-c2ccc(Cl)c(Cl)c2)nn1
inactive: EKVX NSCLC 13.1% | SN12C renal 34.1% | UO-31 renal 45.5% | CCRF-CEM leukemia 57.7%
active: SK-MEL-2 melanoma -37.3% | TK-10 renal -11.4% | ACHN renal -51% | CAKI-1 renal -17% | MOLT-4 leukemia -12.2%

Cc1ccc(S(=O)(=O)N(CC[C@@H]2C[C@H]2c2cc3ccccc3o2)C(=O)NC2CCCCC2)cc1
inactive: SK-MEL-2 melanoma 101% | EKVX NSCLC 101% | SN12C renal 100% | UO-31 renal 75.9% | TK-10 renal 106% | ACHN renal 96.9% | CAKI-1 renal 80.1% | CCRF-CEM leukemia 118% | MOLT-4 leukemia 94.7%

Cc1[nH]c(-c2nc3ccccc3[nH]2)c(C)c1C(=O)NNc1ccc(Cl)cc1
inactive: SK-MEL-2 melanoma 103% | EKVX NSCLC 94.2% | SN12C renal 90.7% | UO-31 renal 72.5% | TK-10 renal 106% | ACHN renal 102% | CAKI-1 renal 80.2% | CCRF-CEM leukemia 94.6% | MOLT-4 leukemia 81.6%

O=[N+]([O-])c1cccc(/C=C/c2ccccn2)c1
inactive: SK-MEL-2 melanoma 117% | EKVX NSCLC 74.3% | SN12C renal 84.3% | UO-31 renal 69.4% | TK-10 renal 104% | ACHN renal 72.1% | CAKI-1 renal 52.3% | CCRF-CEM leukemia 65.5% | MOLT-4 leukemia 75.2%

CNCCNc1nc2ccccc2c2c(=O)c3cc(F)ccc3oc12
inactive: SK-MEL-2 melanoma 100% | EKVX NSCLC 71.9% | SN12C renal 46.9% | UO-31 renal 37.7% | TK-10 renal 80.2% | ACHN renal 24% | CAKI-1 renal 45% | CCRF-CEM leukemia 52.4% | MOLT-4 leukemia 10.7%

O=C1Nc2ccccc2/C1=N/N=C/c1ccc(OC2OC(CO)C(O)C(O)C2O)cc1 (stereo unspecified)
inactive: SK-MEL-2 melanoma 107% | EKVX NSCLC 100% | SN12C renal 101% | UO-31 renal 78.6% | TK-10 renal 110% | ACHN renal 103% | CAKI-1 renal 95.1% | CCRF-CEM leukemia 107% | MOLT-4 leukemia 112%

Cc1cc(-c2noc(C(F)(F)F)n2)ccc1N1CCN(c2cc(C(=O)N(C)C)no2)CC1
inactive: SK-MEL-2 melanoma 73% | EKVX NSCLC 49.5% | SN12C renal 83% | UO-31 renal 62.7% | TK-10 renal 81.2% | ACHN renal 63.9% | CAKI-1 renal 67.7% | CCRF-CEM leukemia 65.3% | MOLT-4 leukemia 71.5%

O=C(/C=C/C12c3ccccc3C(c3ccccc31)C1C(=O)N(c3ccccc3)C(=O)C12)c1ccc(Cl)cc1 (stereo unspecified)
inactive: SK-MEL-2 melanoma 22.3% | EKVX NSCLC 22.9% | SN12C renal 19.9% | TK-10 renal 42.8% | CAKI-1 renal 54.2% | CCRF-CEM leukemia 13% | MOLT-4 leukemia 11.9%
active: UO-31 renal -37.1% | ACHN renal -36.2%

N#Cc1c(NC(=O)c2ccc(Br)cc2)sc2c1CCCC2
inactive: SK-MEL-2 melanoma 37% | EKVX NSCLC 37% | SN12C renal 45.7% | UO-31 renal 63% | TK-10 renal 72.7% | ACHN renal 47.6% | CAKI-1 renal 54.3% | CCRF-CEM leukemia 20.4% | MOLT-4 leukemia 32.5%

CCCN1CCN(c2ccc3nc(-c4ccc5nc(-c6ccc(OCC)c(OCC)c6)[nH]c5c4)[nH]c3c2)CC1
inactive: UO-31 renal 47.2%
active: SK-MEL-2 melanoma -73.9% | EKVX NSCLC -3.15% | SN12C renal -37.5% | TK-10 renal -0.902% | ACHN renal -28.9% | CAKI-1 renal -18.9% | CCRF-CEM leukemia 5.88% | MOLT-4 leukemia 3.28%

O=C(CC12CC3CC(CC(C3)C1)C2)NCCOCCOCCNC(=O)c1cc2c(o1)C(=O)c1ccccc1C2=O
active: SK-MEL-2 melanoma -42% | EKVX NSCLC -66.4% | SN12C renal -96.3% | UO-31 renal -60.1% | TK-10 renal -27.1% | ACHN renal -74% | CAKI-1 renal -65.8% | MOLT-4 leukemia -4.92%
inactive: CCRF-CEM leukemia 12.6%

NS(=O)(=O)Oc1ccc(NC(=O)C23CC4CC(CC(C4)C2)C3)cc1Cl
inactive: SK-MEL-2 melanoma 99.9% | EKVX NSCLC 93% | SN12C renal 90.6% | UO-31 renal 63.4% | TK-10 renal 100% | ACHN renal 96.1% | CAKI-1 renal 89% | CCRF-CEM leukemia 73.6% | MOLT-4 leukemia 82.3%

C=CCOc1cccc(/C=C2\SC(=Nc3ccc(O)cc3)NC2=O)c1
active: CCRF-CEM leukemia 4.85%
inactive: SK-MEL-2 melanoma 40.6% | EKVX NSCLC 28.8% | SN12C renal 14.9% | UO-31 renal 20.7% | TK-10 renal 67.7% | ACHN renal 24.3% | CAKI-1 renal 24.4% | MOLT-4 leukemia 13.4%

O=C1NC(=S)S/C1=C\N1N=C(c2ccc(Cl)cc2)CC1c1ccc(F)cc1 (stereo unspecified)
inactive: SK-MEL-2 melanoma 95.5% | EKVX NSCLC 76% | SN12C renal 96.5% | UO-31 renal 60.1% | TK-10 renal 101% | ACHN renal 87.2% | CAKI-1 renal 85.4% | CCRF-CEM leukemia 65.5% | MOLT-4 leukemia 45.1%

CCCCN1CCN(c2ccc3nc(-c4ccc5nc(-c6cc(OC)c(OC)c(OC)c6)[nH]c5c4)[nH]c3c2)CC1
inactive: SK-MEL-2 melanoma 83.8% | EKVX NSCLC 106% | SN12C renal 80.2% | UO-31 renal 79.8% | TK-10 renal 131% | ACHN renal 86.8% | CAKI-1 renal 87.9% | CCRF-CEM leukemia 25.1% | MOLT-4 leukemia 47%

CC(=[N-])N1CCC[C@@H](Nc2c3ccccc3nc3ccccc23)C1.[Cl][Pt].[NH-]CCC[NH-]
inactive: SK-MEL-2 melanoma 52.4% | EKVX NSCLC 52.3% | UO-31 renal 27.4% | CAKI-1 renal 15.5% | CCRF-CEM leukemia 35.4% | MOLT-4 leukemia 14.6%
active: SN12C renal 5.71% | TK-10 renal 1.35% | ACHN renal -22.2%

O=c1cc(-c2ccc(OCc3ccccc3)cc2)oc2c(I)c(OCc3ccccc3)cc(OCc3ccccc3)c12
inactive: SK-MEL-2 melanoma 113% | EKVX NSCLC 109% | SN12C renal 101% | UO-31 renal 80% | TK-10 renal 96.5% | ACHN renal 98.5% | CAKI-1 renal 84.2% | CCRF-CEM leukemia 97.8% | MOLT-4 leukemia 113%

O=C(/C=C/C12c3ccccc3C(c3ccccc31)C1C(=O)N(c3ccccc3)C(=O)C12)c1ccccc1 (stereo unspecified)
inactive: SK-MEL-2 melanoma 24.5% | SN12C renal 15% | TK-10 renal 20.8% | CAKI-1 renal 45.8% | MOLT-4 leukemia 11%
active: EKVX NSCLC 8.88% | UO-31 renal -77.5% | ACHN renal -15% | CCRF-CEM leukemia 9.95%

N=C(N)c1ccc(-c2ccc(/C=C/c3ccccc3)s2)cc1
inactive: SK-MEL-2 melanoma 102% | EKVX NSCLC 71.2% | UO-31 renal 63.1% | TK-10 renal 98.5% | CAKI-1 renal 32.5%
active: SN12C renal -31.8% | ACHN renal -5.84% | CCRF-CEM leukemia 1.58% | MOLT-4 leukemia -21%

CNC=O
inactive: SK-MEL-2 melanoma 110% | EKVX NSCLC 156% | SN12C renal 99.8% | UO-31 renal 89.5% | TK-10 renal 101% | ACHN renal 110% | CAKI-1 renal 99.6% | CCRF-CEM leukemia 103% | MOLT-4 leukemia 106%

COC1(CC[C@@H](C)COC2OC(CO)C(O)C(O)C2O)O[C@H]2C[C@H]3[C@@H]4CC=C5C[C@@H](OC6OC(CO)C(OC7OC(C)C(O)C(O)C7O)C(O)C6OC6OC(C)C(O)C(O)C6O)CC[C@]5(C)[C@H]4CC[C@]3(C)[C@H]2[C@@H]1C (stereo partly specified)
active: SK-MEL-2 melanoma -71% | EKVX NSCLC 4.85% | SN12C renal -64.7% | UO-31 renal -65.4% | TK-10 renal -60.4% | ACHN renal -87.4% | CAKI-1 renal -76.5% | CCRF-CEM leukemia -95.2% | MOLT-4 leukemia -99.1%

O=C1Nc2ccc(Cl)cc2/C1=N/N=C/c1c[nH]c2ccccc12
inactive: SK-MEL-2 melanoma 66.3% | EKVX NSCLC 22.6% | SN12C renal 80.5% | UO-31 renal 40.9% | TK-10 renal 75.8% | ACHN renal 49.8% | CAKI-1 renal 28.9% | CCRF-CEM leukemia 85.7% | MOLT-4 leukemia 92.1%

O=C(CCl)N1c2cccc3cccc(c23)N(C(=O)CCl)C1c1cn(-c2ccccc2)nc1-c1cccc([N+](=O)[O-])c1
inactive: SK-MEL-2 melanoma 111% | EKVX NSCLC 102% | SN12C renal 93.5% | UO-31 renal 66.9% | TK-10 renal 104% | ACHN renal 76.7% | CAKI-1 renal 92.5% | MOLT-4 leukemia 34.7%
active: CCRF-CEM leukemia 8.63%

CC1=CC(=O)C(C(C)C)=CC1=Nc1cc(Br)c(O)c(Br)c1
inactive: SK-MEL-2 melanoma 23.5% | EKVX NSCLC 44.1% | SN12C renal 36.3% | UO-31 renal 48.4% | TK-10 renal 93.2% | ACHN renal 57.8% | CAKI-1 renal 51.3% | MOLT-4 leukemia 23.8%
active: CCRF-CEM leukemia -1.08%
